# Results: paper PMC7862700, “An all-to-all approach to the identification of sequence-specific readers for epigenetic DNA modifications on cytosine”
# Assays:
# Test in all cases: DAPPL (digital affinity profiling via proximity ligation, sequencing); 10 mM Tris-HCl pH 7.5, 50 mM NaCl, 1 mM DTT, 4% glycerol, room temperature, 30 min; GST-TFs on glutathione beads, 16-mer random dsDNA library, 0.1% formaldehyde crosslink after washing; high values mean tight binding
# Conditions in all cases: protein: recombinant; tags: N-terminal GST; dsDNA, one strand shown
# [1] = target: T1, FLI1 (Homo sapiens, UniProt Q01543 1-452)
# T1 sequence: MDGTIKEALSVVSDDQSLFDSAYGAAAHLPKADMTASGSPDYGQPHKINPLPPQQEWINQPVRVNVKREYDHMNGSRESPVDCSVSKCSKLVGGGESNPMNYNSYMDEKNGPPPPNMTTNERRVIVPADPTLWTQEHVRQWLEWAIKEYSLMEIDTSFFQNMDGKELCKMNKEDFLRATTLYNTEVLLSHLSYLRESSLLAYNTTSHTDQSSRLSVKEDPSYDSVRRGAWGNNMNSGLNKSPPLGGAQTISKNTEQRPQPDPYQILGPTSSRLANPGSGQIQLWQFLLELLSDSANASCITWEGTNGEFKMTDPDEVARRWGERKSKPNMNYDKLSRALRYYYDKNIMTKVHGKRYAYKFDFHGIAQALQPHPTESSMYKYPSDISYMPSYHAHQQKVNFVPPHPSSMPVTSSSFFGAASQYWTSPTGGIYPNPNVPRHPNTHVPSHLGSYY
# Summary of the method: (§1)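 Human transcription factors fused to GST were expressed in yeast, captured on glutathione beads, given DNA barcodes and pooled with a GST-only negative control. Pools were incubated with 200 nmole of a 16-mer random double-stranded DNA library in Tris/NaCl/DTT/glycerol buffer at room temperature for 30 min. They were then washed, crosslinked with 0.1% formaldehyde, proximity-ligated (BsaI/T4 ligase, 1 h, 37 °C), PCR-amplified and sequenced on an Illumina NextSeq500. Binding signal is each 6-mer's read frequency for a factor divided by its frequency for the GST control.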
# [2] = target: T2, ELK1 (Homo sapiens, UniProt P19419 1-428)
# T2 sequence: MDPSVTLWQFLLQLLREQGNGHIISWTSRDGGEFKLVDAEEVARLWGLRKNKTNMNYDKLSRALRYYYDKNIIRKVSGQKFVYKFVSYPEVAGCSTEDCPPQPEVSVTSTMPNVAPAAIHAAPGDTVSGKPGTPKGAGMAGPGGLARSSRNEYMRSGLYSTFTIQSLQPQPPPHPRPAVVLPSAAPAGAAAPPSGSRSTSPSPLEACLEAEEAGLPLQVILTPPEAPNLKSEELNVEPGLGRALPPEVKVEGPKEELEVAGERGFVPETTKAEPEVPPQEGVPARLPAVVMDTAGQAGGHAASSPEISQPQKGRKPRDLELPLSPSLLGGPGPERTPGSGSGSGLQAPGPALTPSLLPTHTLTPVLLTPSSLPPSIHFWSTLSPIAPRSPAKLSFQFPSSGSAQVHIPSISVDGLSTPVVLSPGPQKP
# Summary of the method: as §1
# [3] = target: T3, GABPA (Homo sapiens, UniProt Q06546 1-454)
# T3 sequence: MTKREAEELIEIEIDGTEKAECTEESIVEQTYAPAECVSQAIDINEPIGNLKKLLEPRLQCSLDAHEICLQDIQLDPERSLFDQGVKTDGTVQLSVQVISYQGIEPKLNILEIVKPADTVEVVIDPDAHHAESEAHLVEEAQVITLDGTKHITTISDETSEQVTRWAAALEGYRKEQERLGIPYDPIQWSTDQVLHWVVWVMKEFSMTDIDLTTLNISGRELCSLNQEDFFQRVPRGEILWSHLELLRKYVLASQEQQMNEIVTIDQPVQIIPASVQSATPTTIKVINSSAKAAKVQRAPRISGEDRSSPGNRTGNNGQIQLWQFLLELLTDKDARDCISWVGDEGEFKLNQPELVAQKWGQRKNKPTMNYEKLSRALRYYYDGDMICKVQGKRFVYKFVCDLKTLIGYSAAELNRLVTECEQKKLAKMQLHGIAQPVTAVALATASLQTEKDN
# Summary of the method: as §1
# [4] = target: T4, ERG (Homo sapiens, UniProt P11308 1-479)
# T4 sequence: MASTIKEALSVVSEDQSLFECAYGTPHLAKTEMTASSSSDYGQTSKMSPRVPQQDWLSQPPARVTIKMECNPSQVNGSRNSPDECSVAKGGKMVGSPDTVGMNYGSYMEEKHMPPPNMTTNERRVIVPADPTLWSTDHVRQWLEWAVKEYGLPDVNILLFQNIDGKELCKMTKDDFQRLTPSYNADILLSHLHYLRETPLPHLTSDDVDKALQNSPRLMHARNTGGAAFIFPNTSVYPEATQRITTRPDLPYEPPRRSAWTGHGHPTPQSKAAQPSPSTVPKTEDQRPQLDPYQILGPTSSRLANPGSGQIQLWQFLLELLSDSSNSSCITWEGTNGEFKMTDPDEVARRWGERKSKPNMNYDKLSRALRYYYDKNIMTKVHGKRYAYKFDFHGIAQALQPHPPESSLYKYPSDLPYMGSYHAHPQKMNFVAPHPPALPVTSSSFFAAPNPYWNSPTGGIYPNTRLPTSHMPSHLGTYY
# Summary of the method: as §1
# [5] = target: ELF1 (Homo sapiens, UniProt P32519 1-619)
# Sequence of ELF1 (P32519 whole entry): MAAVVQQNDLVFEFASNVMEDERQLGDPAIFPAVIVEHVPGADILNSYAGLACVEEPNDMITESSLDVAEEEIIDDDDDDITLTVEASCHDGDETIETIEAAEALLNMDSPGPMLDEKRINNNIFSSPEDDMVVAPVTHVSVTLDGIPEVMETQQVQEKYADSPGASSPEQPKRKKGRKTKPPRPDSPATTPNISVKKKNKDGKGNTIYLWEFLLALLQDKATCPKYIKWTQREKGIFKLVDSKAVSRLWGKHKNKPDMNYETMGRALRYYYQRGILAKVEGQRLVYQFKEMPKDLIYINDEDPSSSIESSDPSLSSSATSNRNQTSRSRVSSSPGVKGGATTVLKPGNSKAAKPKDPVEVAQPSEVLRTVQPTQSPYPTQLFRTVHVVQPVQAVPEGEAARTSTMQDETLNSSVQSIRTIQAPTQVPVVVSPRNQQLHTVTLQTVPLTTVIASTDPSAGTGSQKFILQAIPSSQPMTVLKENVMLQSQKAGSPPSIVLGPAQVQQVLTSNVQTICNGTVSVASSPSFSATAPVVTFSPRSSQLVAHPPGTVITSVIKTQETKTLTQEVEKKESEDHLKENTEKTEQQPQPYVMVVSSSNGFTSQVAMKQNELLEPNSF
# Summary of the method: as §1
# [6] = target: T5, EHF (Homo sapiens, UniProt Q9NZC4 1-300)
# T5 sequence: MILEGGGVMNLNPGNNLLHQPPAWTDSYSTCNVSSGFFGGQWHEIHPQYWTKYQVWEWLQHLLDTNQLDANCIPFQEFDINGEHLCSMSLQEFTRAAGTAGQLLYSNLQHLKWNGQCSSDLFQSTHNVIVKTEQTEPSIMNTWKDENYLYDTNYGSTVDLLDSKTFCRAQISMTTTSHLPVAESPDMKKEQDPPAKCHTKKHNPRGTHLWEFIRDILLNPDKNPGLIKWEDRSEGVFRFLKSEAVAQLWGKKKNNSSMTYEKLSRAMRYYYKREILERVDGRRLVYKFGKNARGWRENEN
# Summary of the method: as §1
# [7] = target: SPI1 (Homo sapiens, UniProt P17947 1-270)
# Summary of the method: as §1
# [8] = target: SPIB (Homo sapiens, UniProt Q01892 1-262)
# Sequence of SPIB (Q01892 whole entry): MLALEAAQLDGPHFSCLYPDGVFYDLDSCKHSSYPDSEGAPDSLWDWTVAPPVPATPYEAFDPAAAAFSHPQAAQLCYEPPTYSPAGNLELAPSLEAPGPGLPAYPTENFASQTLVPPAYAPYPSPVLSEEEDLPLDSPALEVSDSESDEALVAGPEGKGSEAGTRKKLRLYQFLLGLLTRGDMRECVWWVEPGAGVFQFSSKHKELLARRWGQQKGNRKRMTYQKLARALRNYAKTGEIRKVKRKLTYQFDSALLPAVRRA
# Summary of the method: as §1
# [9] = target: T6, ELK3 (Homo sapiens, UniProt P41970 1-407)
# T6 sequence: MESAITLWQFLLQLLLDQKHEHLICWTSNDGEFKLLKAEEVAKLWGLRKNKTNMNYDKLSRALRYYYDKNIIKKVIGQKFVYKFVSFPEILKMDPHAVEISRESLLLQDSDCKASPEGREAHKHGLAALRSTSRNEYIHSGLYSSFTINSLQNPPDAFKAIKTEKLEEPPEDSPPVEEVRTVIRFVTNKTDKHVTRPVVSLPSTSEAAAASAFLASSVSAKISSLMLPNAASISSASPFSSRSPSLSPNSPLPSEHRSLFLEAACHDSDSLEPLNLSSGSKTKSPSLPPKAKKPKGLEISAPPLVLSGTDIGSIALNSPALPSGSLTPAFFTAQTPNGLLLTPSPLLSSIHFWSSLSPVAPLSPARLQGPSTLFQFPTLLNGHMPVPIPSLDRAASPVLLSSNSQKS
# Summary of the method: as §1
sequence,measurement,setting,value
TAAACG,binding signal,[1],"1.17 fold enrichment (6-mer frequency, TF over GST control)"
same,binding signal,[2],"1.09 fold enrichment (6-mer frequency, TF over GST control)"
same,binding signal,[3],"1.15 fold enrichment (6-mer frequency, TF over GST control)"
same,binding signal,[4],"1.09 fold enrichment (6-mer frequency, TF over GST control)"
same,binding signal,[5],"1.11 fold enrichment (6-mer frequency, TF over GST control)"
same,binding signal,[6],"1.17 fold enrichment (6-mer frequency, TF over GST control)"
same,binding signal,[7],"1.13 fold enrichment (6-mer frequency, TF over GST control)"
same,binding signal,[8],"1.19 fold enrichment (6-mer frequency, TF over GST control)"
same,binding signal,[9],"1.13 fold enrichment (6-mer frequency, TF over GST control)"
